KB-3-1 cytotox = kills parental KB-3-1 adenocarcinoma cells; KB-3-1 viability, CellTiter-Glo ATP luminescence, 72 h; Potency, µM (titrated, usually from 46.1 µM), actives largely listed as cytotoxic; 400,000 compounds, 1.4% hits; also: nearly all actives have a fitted effect of over 60% in size
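Cytotoxicity in the drug-sensitive parental line KB-3-1 was scored as loss of CellTiter-Glo luminescence following 72 h incubation with compound. Values come from curve fitting of normalized concentration-response data.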
TDP1 cell noCPT = qHTS for Inhibitors of human tyrosyl-DNA phosphodiesterase 1 (TDP1): qHTS in cells in absence of CPT; DT40 Tdp1-/- hTDP1 cells, no CPT, ATP luminescence, 48 h; Potency, µM (doses to about 46.2 µM), without a hit: at the top dose activity change, negative = growth inhibition, actives largely listed as inhibitors; 420,000 compounds, 15% hits; AID 686978, 2013; also: nearly all actives have a fitted effect of over 55% in size
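Luminescent ATP content (CellTiter-Glo) served as the growth readout. Knockout chicken DT40 cells expressing human TDP1 were exposed to compounds without camptothecin for a minimum 48 hr at 37 °C.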
KB-V1 cytotox = KB-V1 MDR subline cytotoxicity. KB-V1 MDR cells viability, CellTiter-Glo, 72 h. Potency, µM (top dose mostly 46.1 µM), hits mostly cytotoxic. 400,000 compounds, 3.4% hits. AID 1347076; also: nearly all actives have a fitted effect of over 60% in size
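Potencies derive from concentration-effect curves fitted to normalized luminescence (CellTiter-Glo) of KB-V1 cells treated for 72 h at 37 degrees C in phenol-red-free DMEM containing 10% FBS.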
DT40 TDP1 CPT = growth inhibition of DT40 Tdp1-/-;hTDP1 cells with camptothecin (screen for TDP1 inhibitors); chicken DT40 Tdp1-/-;hTDP1 cells + 20 nM CPT, ATP luminescence, 48 h; Potency, µM (top dose mostly 46.2 µM), inactives show at the top dose activity change, negative = growth inhibition, hits mostly inhibitors; 420,000 compounds, 12% hits; also: nearly all actives have a fitted effect of over 55% in size
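Chicken DT40 Tdp1-/- cells stably complemented with human TDP1 were seeded at 400 cells/well in medium containing 20 nM camptothecin, exposed to pin-transferred compounds, and grown at 37 °C for at least 48 hr. Viability was read as ATP luminescence.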
HT1080 IDH1KD tx = HT-1080 IDH1 knockdown cell toxicity (counter line) | HT-1080 IDH1 knockdown viability, ATP luminescence, 48 h | 360,000 compounds, 2% hits | Potency, µM (doses to about 46.1 µM), for the others: at the highest dose activity, negative = toxicity, usual class: cytotoxic;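 also: 0% = DMSO wells and -100% = cell-free medium wells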
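Viability of IDH1-knockdown HT-1080 fibrosarcoma cells was assessed by CellTiter-Glo after 48 h at 37 °C with titrated compound; concentration-effect curves were classified by fit quality and response size.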
HT1080NT lethal = kills 2HG-producing HT-1080-NT fibrosarcoma cells. HT-1080-NT fibrosarcoma viability, CellTiter-Glo ATP luminescence, 48 h. Potency, µM (series often up to 46.1 µM), inactives show at the highest dose activity, negative = less viability, hits mostly cytotoxic. 360,000 compounds, 1.6% hits;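 also: NT is the 2HG producing partner of a matched IDH1 knockdown line; 0% = DMSO-treated cells and -100% = media-only wells without cells; nearly all actives have a fitted effect of over 55% in size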
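HT-1080-NT fibrosarcoma cells (2HG-overproducing), 750 cells/well in RPMI with 5% FBS, dosed after 2 h and incubated 48 h at 37C. CellTiter-Glo luminescence normalized to DMSO and no-cell wells; concentration-response curves fitted and classed.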
* = called active by the depositor; i = inactive; ? = inconclusive; . = no result shown. Compounds with a hit are over-represented: about 19% of the library has one in this group of screens. Calls follow the shape of the dose curve; as a rule, active = well fitted curve in the direction sought with a large enough effect; inconclusive = small, poorly fitted or top-dose-only effect, or another doubt; inactive = no such curve, though single readings can be large; an effect the other way counts as inactive or inconclusive. Unless noted, % is scaled to controls: 0 for no effect and ±100 for the full control effect; potency is read from the fitted curve at half-maximal effect.

SMILES	KB-3-1 cytotox	TDP1 cell noCPT	KB-V1 cytotox	DT40 TDP1 CPT	HT1080 IDH1KD tx	HT1080NT lethal
COc1ccc(-n2nc3c(N4CCCC(C(=O)NCc5ccc(C)cc5)C4)nnc(C)c3c2C)cc1 (centres undefined)	i	3.26µM*	i	4.61µM*	.	.
CC(=O)NC12CC3CC(C1)CC(C(=O)NCC(=O)Nc1c(C)cc(C)cc1C)(C3)C2	i	9.6%	i	-46.5%	-1.7%	-2.7%
Cc1cc2c(n1-c1ccc(C(=O)NCCc3ccccc3)cc1)CCC(C)C2 (centres undefined)	.	20.6µM*	.	18.4µM*	.	.
O=C(Nc1cccc(O)c1)c1cc2nc(-c3ccc(Br)cc3)cc(C(F)(F)F)n2n1	i	-13.0%	i	-10.0%	.	.
C[C@H]1CN([C@@H](C)CO)C(=O)CCCn2nncc2CO[C@@H]1CN(C)C(=O)c1ccncc1	i	-1.9%	i	13.6%	9.7%	-4.7%
Cc1ccccc1C(=O)N1CCC(C(=O)N(C)CC(=O)Nc2cccc(F)c2)CC1	i	22.4%	i	2.3%	11.5%	17.1%
O=S1(=O)CC(N2CCN(Cc3ccccc3F)CC2)CN1Cc1cn(Cc2ccc(C(F)(F)F)cc2)nn1 (centres undefined)	?	9.2µM*	?	13µM*	?	-17.9%
O=S1(=O)CC(N2CCC(c3ccccc3)CC2)CN1Cc1ccc(F)cc1 (centres undefined)	i	?	i	?	-1.0%	-1.0%
COc1ccccc1C(=O)NC(=O)CSc1nnc(C)s1	i	29.3%	i	-5.2%	7.1%	14.6%
Cc1ccc(C)c(N2CCN(C(=O)c3cc4c(=O)n(Cc5cccs5)ccc4nc3C)CC2)c1	i	20.6µM*	?	23.1µM*	.	.
CCOC(CNC(=O)c1ccc2c(c1)nc(C)n2-c1cccc(F)c1)OCC	i	-1.1%	20.6µM*	?	-4.2%	7.1%
CCOC(=O)C1(C)CCCN(C(=O)c2cc(C#N)cs2)C1 (centres undefined)	i	-0.6%	i	5.4%	2.1%	31.2%
CN(C)CCCNc1cc(C(C)(C)C)nc2c(-c3ccccc3)cnn12	i	16.4µM*	i	?	?	20.6µM*
C[C@H]1CN([C@@H](C)CO)S(=O)(=O)c2ccc(Br)cc2O[C@H]1CN(C)C(=O)c1cccc(F)c1	i	-14.4%	i	-7.0%	3.5%	1.1%
O=C(C1CCC1)N1CCc2cc(S(=O)(=O)Nc3ccc4c(c3)OCCO4)ccc21	i	7.31µM*	?	11.6µM*	?	-9.5%
COC1=C(Nc2ccc(OC)cc2)C(=O)c2ccccc2C1=O	i	14.6µM*	?	29.1µM*	-15.2%	-6.0%
CCOC(=O)C1(Cc2ccccc2C)CCCN(C(=O)CCc2cccnc2)C1 (centres undefined)	i	?	?	16.4µM*	4.8%	1.6%
Cc1cccc(NC(=O)C2CCN(c3nccc(C)n3)CC2)c1	i	0.2%	14.6µM*	-3.0%	5.0%	5.9%
Nc1cc([N+](=O)[O-])cc(N)c1N	i	?	i	?	.	.
CC(C)N1CSC(=S)N(Cc2ccccc2)C1	i	4.11µM*	i	4.11µM*	-0.3%	0.8%
O=C(O)c1cc(-c2ccc(Cl)cc2)n(-c2ccc(F)cc2)n1	i	-6.7%	i	18.1%	1.4%	-2.9%
O=C1NC(=S)N/C1=C/C=C/c1ccccc1	i	-17.4%	i	-1.1%	5.9%	6.4%
O=C(NC1CCCCCC1)C1c2ccccc2C(=O)N1Cc1ccco1 (centres undefined)	i	0.5%	20.6µM*	3.5%	9.4%	5.7%
Nc1nc(N)c2cc(Sc3ccc4ccccc4c3)ccc2n1	20.6µM*	8.2µM*	i	18.4µM*	5.8µM*	8.2µM*
CC(C)(C(=O)N1CCC1(C)C(=O)Nc1ccccc1Br)c1ccccc1 (centres undefined)	i	?	?	?	9.7%	2.2%
SMILES	KB-3-1 cytotox	TDP1 cell noCPT	KB-V1 cytotox	DT40 TDP1 CPT	HT1080 IDH1KD tx	HT1080NT lethal
COc1cncc(C#Cc2ccccn2)c1	i	-23.8%	i	-4.6%	1.0%	28.3%
Cc1ccc(S(=O)(=O)N(C)C)cc1NC(=O)CN1C(=O)NC2(CCc3ccccc32)C1=O (centres undefined)	?	7.0%	i	1.3%	7.4%	17.3%
COc1cc(OC)c(OC)cc1/C=N/NC(=O)c1ccc(=O)n(C)c1	i	-22.8%	i	-20.5%	13.6%	9.6%
COc1ccc(-c2noc(CCC(=O)N(C)c3cc(Cl)ccc3OC)n2)cc1	i	-29.2%	i	?	.	.
CCC(CC)C(C(=O)NCc1ccccc1)N1CCN(C(=O)C2CCCO2)CC1 (centres undefined)	i	-6.9%	i	-18.9%	26.1%	12.3%
COc1cc(CC2C(=O)OCC2C(=O)c2ccc3c(c2)OCO3)cc(OC)c1OC (centres undefined)	i	5.9%	?	0.6%	14.8%	14.4%
Cc1ccc(NC(=O)c2sc3nc(CCl)[nH]c(=O)c3c2C)c(C)c1	i	14.6µM*	i	14.6µM*	?	?
CCOC(=O)c1ccc(N=Cc2nc3ccccc3n2C)cc1	i	18.4µM*	i	?	1.8%	-13.4%
COc1ccc(C(=O)Nc2cccc(-c3nc4cccnc4s3)c2C)c(OC)c1	i	11.6µM*	i	20.6µM*	.	.
Nc1c(C(=O)Nc2ccc3c(c2)OCCO3)nnn1Cc1cccc(Br)c1	i	23.1µM*	14.6µM*	?	13µM*	-27.7%
Cc1ccc(NNC(=O)c2sccc2Cl)c(C)c1	.	?	.	?	-18.8%	-8.9%
CCC(CO)Nc1ccn2nc(-c3cccc(Cl)c3)cc2n1 (centres undefined)	i	23.1µM*	i	23.1µM*	-2.6%	-19.2%
CC(C)CCNc1nc2c(S(=O)(=O)c3ccc(Br)cc3)nnn2c2ccsc12	i	-24.1%	i	?	.	.
Cc1cccc(Cn2nnc3ccccc32)c1O	i	-22.2%	i	?	5.3%	8.7%
Fc1ccc(/C=N/NC(=S)Nc2cccnc2)cc1F	i	?	i	?	15.0%	7.5%
c1ccc(Cc2nnc3n2CCN(Cc2cnc(-c4ccccc4)s2)CC3)cc1	.	-14.9%	.	-20.4%	.	.
Cc1ccc2nc(Cl)c(CN(Cc3cccs3)C(=O)C3CC3)cc2c1	i	-26.7%	i	?	-24.7%	-3.4%
